Each structure is given as a SMILES string. About 83,000 compounds went through this panel and 20% of them were active in at least one assay; those are over-represented in the sample as a whole.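 Compound tested at a single concentration for 48 hours in 96-well plates; a percent growth value below 10 was scored as active.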 Unmarked numbers belong to inactive results. Active and inactive are the calls of the source.

Consider 15 compounds from PubChem BioAssay (NCI).

Holding throughout (assay): NCI-60 one-dose screen, 48 h (100 = growth as untreated, 0 = no growth, -100 = all killed)
What all share (conditions): 10 µM unless noted

For test [1], the system named is T-47D breast.
Test [2] has as its system BT-549 breast.
In test [3] the test system is MDA-MB-435 melanoma.
Test [4] relates to SW-620 colon.
For test [5], the system named is MCF7 breast.
The subject of test [6] is HCT-116 colon.
The test system of test [7] is HCC-2998 colon.
Test [8] has as its system KM12 colon.

Turning to `Clc1ccc(-c2nnc(Cn3ccnc3)o2)cc1`, the growth in test [1] is 100%; in test [2], 120%; in test [3] it was 105%; in test [4], 98.6%; in test [5], 94.4%; in test [6] it was 90.5%. Also, the growth in test [7] was 110%; in test [8], 105%.
In the case of `Clc1ccc(/C=N\N=c2\scc(-c3ccc(Cl)cc3)n2/N=C/c2ccc(Cl)cc2)cc1`, the growth was 96.1% in test [1]; 107% in test [2]; 103% in test [3]; 99.9% in test [4]; 93.6% in test [5]; 90% in test [6]. Moreover, the figures for the growth in test [7] and in test [8] were 104% and 105%, respectively.
`CC1(C)N=C(N)N=C(N)N1c1ccc(Cl)c(Cl)c1`: the growth in test [1] is 69.8%; in test [2], 42.9%; in test [3] it was 27.4%; in test [4], 43.1%; in test [5], 21.4%; in test [6], 24.9%. For the same compound, the growth in test [7] is 20.8%; in test [8], 38.8%.
As to `CCCN1CCN(c2ccc3nc(-c4ccc5nc(-c6cc(OC)c(OC)c(OC)c6)[nH]c5c4)[nH]c3c2)CC1`, the growth is 65.9% in test [1]; 83.2% in test [2]; 55.1% in test [3]; 75.7% in test [4]; 23.8% in test [5]; 55.1% in test [6]. In addition, the growth was 94.2% in test [7] and 77% in test [8].
For `O=C(Nc1ccc(N2CCCCC2)c(Cl)c1)c1ccc(Br)o1`, the growth in test [1] is 63%; in test [2] it was 81.2%; in test [3], -95.4% (active); in test [4], 74.2%; in test [5], 49.9%; in test [6], 84.3%. Moreover, the growth was 111% in test [7] and 70.1% in test [8].
`N#Cc1c(-c2ccccc2)nc(SCC2CO2)nc1N1CCOCC1` (stereo not given): the growth in test [1] was 15.4%; in test [2] it was 11.4%; in test [3], 69.3%; in test [4], 84.4%; in test [5] it was 44.8%; in test [6], 95%. Also, the values for the growth in test [7] and in test [8] were 101% and 87.1%, respectively.
For the compound `CCN(CC)CCCNC(=O)c1ccc(N)cc1`, the growth in test [1] was 102%; in test [2], 102%; in test [3], 108%; in test [4], 97.8%; in test [5], 95.1%; in test [6], 94.8%. Moreover, the values for the growth in test [7] and in test [8] were 126% and 107%, respectively.
For `CCCCCCNc1cc(C)nc2ccc(OC)cc12`, the growth in test [1] was 52.1%; in test [2] it was 75.5%; in test [3], 64.6%; in test [4], 68.7%; in test [5] it was 58.8%; in test [6], 28.5%. Also, the growth in test [7] is 48.4%; in test [8], 66.3%.
As for `NC(=S)N/N=C/C(=O)O`, the growth was 40.9% in test [1]; 95% in test [2]; 92.5% in test [3]; 65.7% in test [4]; 11.7% in test [5]; 6.98% (active) in test [6]. Moreover, the growth was 104% in test [7] and 99.4% in test [8].
For the compound `C[C@@H]1CC[C@@H]2[C@@H]1[C@H](OC(=O)/C=C/c1ccccc1)[C@]1(CCCOCCOCCOCCOC(=O)CCCC[C@@H]3SC[C@@H]4NC(=O)N[C@@H]43)C[C@@H](OC(=O)CO)[C@@]2(C)O1`, the growth in test [1] was 92.4%; in test [2], 99.4%; in test [3], 99.7%; in test [4] it was 102%; in test [5] it was 102%; in test [6], 92.7%. Besides, the growth is 104% in test [7] and 102% in test [8].
In the case of `CN(C)CCn1cc(-c2ccc3c(Nc4ccc(CC(=O)Nc5cccc(F)c5)cc4)ncnc3c2)cn1`, the growth in test [1] is -39.7% [30 µM] (active); in test [2], -9.36% [30 µM] (active); in test [3], -71.7% [30 µM] (active); in test [4], -64.2% [30 µM] (active); in test [5], -56.9% [30 µM] (active); in test [6] it was -11.9% [30 µM] (active). The values for the growth in test [7] and in test [8] were -91.5% [30 µM] (active) and -83.6% [30 µM] (active), respectively.
`N#Cc1c(N)nc2c(nnn2-c2cccc(C(F)(F)F)c2)c1N`: the growth in test [1] was 48.1%; in test [2] it was 101%; in test [3], 108%; in test [4] it was 95.4%; in test [5] it was 60.1%; in test [6], 97.4%. In addition, the growth is 102% in test [7] and 86.8% in test [8].
For the compound `Cc1cnc(Nc2ccc(N3CCN(C)CC3)cc2)nc1Nc1ccc(Cl)c(NS(=O)(=O)C(C)(C)C)c1`, the growth in test [1] was 39.8%; in test [2], -5.14% (active); in test [3] it was 31.6%; in test [4] it was 1.76% (active); in test [5] it was 5.84% (active); in test [6], 8.83% (active). Further, the figures for the growth in test [7] and in test [8] were -48.1% (active) and 8.8% (active), respectively.
With `CCN(CCO)CC(=O)c1cc(Cl)cc(Cl)c1Cl`, the growth in test [1] is 84%; in test [2] it was 93.7%; in test [3] it was 105%; in test [4], 102%; in test [5] it was 98.9%; in test [6], 98.9%. The values for the growth in test [7] and in test [8] were 98.2% and 102%, respectively.
For the compound `COc1ccc(-c2nc3ccccn3c2/C=C/C(=O)c2cc(OC)c(OC)c(OC)c2)cc1`, the growth in test [1] was 26.6%; in test [2] it was 61.7%; in test [3], 38.6%; in test [4], 49.7%; in test [5], 18.8%; in test [6] it was 11.6%. Moreover, the figures for the growth in test [7] and in test [8] were 61.1% and 46.3%, respectively.
